# Compound activity (PubChem BioAssay)
# Shown are actives, neighbours in structure and some others; about 6.2% of the full set was active somewhere.
# Lassa entry inh – inhibitors of Lassa virus binding or cell entry; Lassa virus pseudotype entry inhibition, cell reporter; Potency, µM (series often up to 37.9 µM), for the others: top-dose activity change, negative = inhibition, most hits filed as inhibitors; 300,000 tested, 1.2% active; AID 540256; calls by dose curve; tested in HEK293 cells; further: potency means the concentration at half of the fitted maximal effect; nearly all actives have a fitted effect of over 50% in size
# MARV entry inh – blocks Marburg virus binding to or entry into cells; 300,000 tested, 1.8% active; Marburg virus pseudotyped entry inhibition, cell reporter; Potency, µM (highest dose often 37.8 µM), for the others: at the highest dose activity change, negative = inhibition, most hits filed as inhibitors; calls by dose curve; tested in HEK293 cells; further: potency means the concentration at half of the fitted maximal effect
# FMDV inh – blocks foot and mouth disease virus. FMDV antiviral cell-based qHTS. Potency, µM (top dose mostly 57.9 µM), inactives show at the top dose activity change, negative = inhibition, hits mostly inhibitors. 410,000 tested, 1.2% active. AID 1159524; calls by dose curve; tested in HEK293T cells; further: read-out not given here; potency means the concentration at half of the fitted maximal effect; nearly all actives have a fitted effect of over 45% in size
# HCMV inh – inhibitors of human cytomegalovirus; HFF cells, HCMV-luciferase reporter, 72 h; stronger effect = lower value; activity change, negative = inhibition, % at 57.5 µM; 410,000 tested, 4.5% active; AID 1259415; in the data active means activity change below about -60%; inconclusive means no clear call, values can overlap the other calls; inactive means above about -39%
#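 After 16 h attachment at 37C, HFF cells received test compound and HCMV-luciferase (1 PFU/cell); reporter luminescence read 72 h later, data normalized against buffer-only and known inhibitor Salinomycin.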
# * = called active by the depositor; ? = inconclusive; · = not tested or not shown; ! = not active in a repeat; [ ] = remark or other dose. On the % scale 0 is the no-effect control and ±100 the full control effect.
SMILES,Lassa entry inh,MARV entry inh,FMDV inh,HCMV inh
CCOc1cc(N2CCOCC2)c(OCC)cc1NC(=O)Cc1ccccc1OC,-23%,3%,-1%,-61*
COc1ncc2nc(-c3cn(C)c4ccccc34)c(=O)n(C[C@H]3CCCO3)c2n1,·,·,-9%,·
Nc1ncc(-c2cccc(S(N)(=O)=O)c2)c2scc(-c3ccc(F)c(Cl)c3)c12,22µM*,·,·,·
CN1CCc2cc(Cl)c(O)cc2[C@H]2c3ccccc3CC[C@@H]21,·,·,0%,·
CCN(CC)S(=O)(=O)c1cccc2cccnc12,-11%,2%,15%,13
COc1ccc(CC(=O)Nc2cccc(S(=O)(=O)N3CCOCC3)c2)cc1OC,·,·,?,-66*
NC(=O)CC(NC(=O)Cc1ccc(Br)cc1)c1ccc(N2CCN(c3ccccc3)CC2)c([N+](=O)[O-])c1 (stereo unspecified),·,·,?,-62*
COc1ccccc1-c1c(C)nn2c(N3CCCCCC3)cc(C)nc12,?,?,28µM*,-96*
O=S1(=O)N[C@H](Cc2ccccc2)COc2cccc(N3CCCCC3)c21,·,·,·,-13
Clc1ccc(CN2CCC(c3nc4ccc(Cl)cc4[nH]3)CC2)cc1,?,11µM*,?,-65*
Cc1c(C(=O)N2CCC(C)CC2)c(S(=O)(=O)N(Cc2ccccc2)C(C)(C)C)c(C)n1C,?,·,-13%,?
CCSc1nnc2c(n1)OC(c1ccc(OC)cc1OC)N(C(C)=O)c1ccccc1-2 (stereo unspecified),-27%[46.1 µM],-7%[46.1 µM],6%,-63*
Cc1ccc(OC[C@H](O)CNS(=O)(=O)c2ccccc2C(=O)O)cc1,·,2%[46.1 µM],·,·
COC(=O)C1=C(C)N(CC2CC2)C(N(C)Cc2ccc(OC)cc2)=NC1c1ccccc1 (stereo unspecified),·,-14%[14.2 µM],·,·
CC(C)c1nnc(NC(=O)COc2ccccc2[N+](=O)[O-])s1,-26%[46.1 µM],?,16%,?
O=C(C1CCC(CNS(=O)(=O)c2cccs2)CC1)N1CCN(c2ccc(Cl)cc2)CC1 (stereo unspecified),?,·,32µM*,-93*
CC(=O)Oc1ccccc1C(=O)Nc1ccccc1,·,·,15%,-17
CCOc1cc(N2CCOCC2)c(OCC)cc1NC(=O)Cc1ccccc1,-18%[46.1 µM],17%[46.1 µM],-2%,-20
O=C(COc1ccc(-c2ccccc2)cc1)N/N=C/c1cc(O)ccc1Br,1%,6%,-17%,-61*
CC(=O)OC1(C(C)=O)CCC2C3CC(C(F)(F)F)C4=CC(=O)CCC4(C)C3CCC21C (stereo unspecified),?,8.9µM*,-6%,-29
Cc1cc(C(=O)CSc2nc3ccccc3[nH]2)c(C)n1C,?,?,-15%,-10
CCOC(=O)C/C(=N\Nc1ncnc2ccccc12)c1ccccc1,-10%[46.1 µM],?,6%,20
Cc1ccc(-c2cc(-c3ccc(C)cc3)[n+](C)o2)cc1,12µM*,3.5µM*,?,-103*
O=C(CCCc1ccc(-c2ccccc2F)cc1)Nc1ccc(O)cc1,·,·,-29%,·
COc1ccc(-n2c(=S)[nH]c3cc(C(=O)Nc4ccc(C)c(F)c4)ccc3c2=O)c(OC)c1,?,?,-17%,-76*
SMILES,Lassa entry inh,MARV entry inh,FMDV inh,HCMV inh
CCOc1ccccc1C(=O)N1CCc2cc(OC)c(OC)cc2C1COc1ccc2c(C)cc(=O)oc2c1 (stereo unspecified),-5%[46.1 µM],?,-25%,-3
CCOC(=O)C1CCCN(C(=O)c2ccc3c(c2)N(Cc2cccc(Cl)c2)C(=O)c2ccccc2S3(=O)=O)C1 (stereo unspecified),?,·,-3%,-63*
O=C(Nc1cccc([N+](=O)[O-])c1)N1CCN(c2ccccc2)CC1,-13%[46.1 µM],-7%[46.1 µM],-14%,-64*
c1ccc(-c2cn3nc(-c4ccccc4)sc3n2)cc1,?,?,10µM*,·
Cc1cccc(-c2cc(C(=O)N/N=C/c3cccnc3)c3ccccc3n2)c1,-9%[46.1 µM],?,5%,9
Clc1ccc(-c2csc3ncnc(NCCN4CCOCC4)c23)cc1,?,?,?,-75*
Cc1c(Cl)cccc1NC(=O)c1cc(-c2cccc(Cl)c2)on1,-18%[46.1 µM],-1%[46.1 µM],-3%,-19
CCCc1nc2ccc(NC(=O)c3ccccc3OC)cn2n1,·,·,·,-13
CCCOc1ccc(CCCN=C(N)N)cc1Cl,0%,?,?,-74*
CCOC(=O)c1c(C)[nH]c(C)c1S(=O)(=O)N1CCC(C(=O)N2CCN(c3cccc(C)c3)C(C)C2)CC1 (stereo unspecified),-25%[46.1 µM],·,-27%,-95*
Cc1cccc(Oc2sc(C(=O)c3ccccc3)c(N)c2C#N)c1,1.6µM*,?,?,14
O=C1CC(c2ccccc2)Sc2nc3ccccc3n21 (stereo unspecified),-26%,?,-3%,-4
Cc1cccc(CN2C(=O)N/C(=C/c3ccc(C)s3)C2=O)c1,3.2µM*,?,2%,2
Cc1ccc2[nH]c(O)c(N=NC(=O)CCc3ccccc3)c2c1Br,1%,8%,-21%,-61*
CC(=O)/C(C#N)=C1\NC(=O)C(Cc2ccc(C)c(Cl)c2)S1 (stereo unspecified),?,?,14%,-92*
COc1ccc(S[C@]2(c3nc(C)no3)CC(=O)N(C(=O)CCc3ccccc3)[C@@H]2c2ccc(OC)cc2)cc1,·,·,·,1
CC(=O)Nc1ccc(S(=O)(=O)N2CCN(CCCOc3ccccc3Cl)CC2)cc1,22%,21%,12%,-67*
O=C(CCl)NN1C(=O)NC(c2ccccc2)(c2ccccc2)C1=O,?,?,?,-88*
O=C(Cc1ccc(-c2ccccc2)cc1)NCCS(=O)(=O)N1CCN(c2cccc(Cl)c2)CC1,0%[46.1 µM],·,-14%,-26
N#C/C(=C(/O)c1ccc([N+](=O)[O-])o1)c1nc2ccccc2[nH]1,·,·,-18%,-74*
NS(=O)(=O)c1ccc(CNc2ncnc3sccc23)cc1,-1%,2%[46.1 µM],-27%,4
Cc1ccc(C[n+]2cccc(-c3ccccc3)c2)c(C)c1,?,?,?,-96*
Nc1nonc1-n1nnc(C(=O)N/N=C/c2ccc(O)cc2)c1CN1CCCCCC1,·,·,-14%,-61*
Cc1ccc(C(=O)N2CCN(c3ccc(NC(=O)c4ccc5c(c4)OCCO5)cc3)CC2)cc1,?,?,14µM*,52
COc1ccc(CN2[C@@H](CC(C)=O)c3ccc(/C=C/C(C)=O)cc3S2(=O)=O)cc1,·,·,32µM*,34
COc1cccc(/C=N/Nc2ccc(S(=O)(=O)O)cc2)c1O,-1%,6%,13%,35
CC(=O)c1ccc(NC(=S)Nc2cccc3ccccc23)cc1,·,·,-4%,-5
Cc1ccc(OCC(=O)Nc2cccc(-c3nc4ccccc4o3)c2C)cc1C,-11%[46.1 µM],5%[46.1 µM],-16%,-60*
CCCSc1nnc(NC(=O)Nc2ccc(C)cc2)s1,8%[46.1 µM],?,2%,?
COc1ccc(CCNc2nc(C)nc3c2oc2ccccc23)cc1OC,13µM*,13µM*,18µM*,-67*
